From PubChem BioAssay (NCATS)
Where “and” joins values, the source holds several entries; their conditions need not be identical. Equal entries are not always repeated. Results filed as inconclusive are left out. Calls of active or inactive are those of the source. Unless noted, calls follow the shape of the dose curve; as a rule, active = well fitted curve in the direction sought with a large enough effect; inconclusive = small, poorly fitted or top-dose-only effect, or another doubt; inactive = no such curve, though single readings can be large; an effect the other way counts as inactive or inconclusive.

Experiments:
[1] = target: Tumor necrosis factor (Homo sapiens) (UniProt P01375); assay: qHTS assay to identify small molecules that stimulate Tumor Necrosis Factor-alpha (TNF-alpha) secretion (AID 651757; active = well fitted curve in the direction sought with a large enough effect in the signal ratio; the % refers to the signal ratio; also: 0% is about no effect)
Tumor necrosis factor (Homo sapiens), sequence (P01375 whole entry, looked up): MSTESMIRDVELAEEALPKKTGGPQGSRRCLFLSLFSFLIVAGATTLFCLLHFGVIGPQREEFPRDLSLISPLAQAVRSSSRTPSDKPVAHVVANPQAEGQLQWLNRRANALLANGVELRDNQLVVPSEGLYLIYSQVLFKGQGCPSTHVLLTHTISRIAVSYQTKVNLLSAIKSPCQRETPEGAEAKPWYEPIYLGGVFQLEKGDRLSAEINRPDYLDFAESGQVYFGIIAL
In short: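 THP-1 cells were exposed to compounds for 17 hrs at 37 C, after which secreted TNF-alpha was measured by homogeneous HTRF (TR-FRET) using cryptate- and XL665-labeled anti-TNF-alpha antibodies, read after 3 hr at room temperature.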

[2] = qHTS assay to identify small molecules that stimulate interleukin-8 (IL-8) secretion (AID 651758; active = well fitted activation curve with a large enough effect in the signal ratio; the % refers to the signal ratio; also: 0% is about no effect)
In short: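 Secreted IL-8 measured by TR-FRET sandwich (cryptate and XL665 antibodies) from THP-1 cells exposed to compound overnight (16 hrs, 37 C).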

[3] = qHTS assay for environmental chemicals that activate the Aryl hydrocarbon Receptor (AhR) signaling pathway (AID 651777); settings: 1A2-DRE human hepatoma cells, luciferase, 24 h; activation: stronger effect = higher value; also: % of control where 0% means no effect; nearly all actives have a fitted effect of over 15% in size
In short: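 1A2-DRE human hepatoma reporter line; 1,200 cells/well; cmpd or DMSO 24 h, 37 C/5% CO2; One-Glo 30 min RT; luciferase lum.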

[4] = target: Peroxisome proliferator-activated receptor alpha (Homo sapiens) (UniProt Q07869); assay: qHTS assay for small molecule agonists of the peroxisome proliferator-activated receptor alpha (PPARalpha) signaling pathway (AID 651778); settings: PathHunter PPARalpha complementation, chemiluminescence, 6 h; stronger effect = higher value; also: % of control where 0% means no effect
Peroxisome proliferator-activated receptor alpha (Homo sapiens), sequence (Q07869 whole entry, looked up): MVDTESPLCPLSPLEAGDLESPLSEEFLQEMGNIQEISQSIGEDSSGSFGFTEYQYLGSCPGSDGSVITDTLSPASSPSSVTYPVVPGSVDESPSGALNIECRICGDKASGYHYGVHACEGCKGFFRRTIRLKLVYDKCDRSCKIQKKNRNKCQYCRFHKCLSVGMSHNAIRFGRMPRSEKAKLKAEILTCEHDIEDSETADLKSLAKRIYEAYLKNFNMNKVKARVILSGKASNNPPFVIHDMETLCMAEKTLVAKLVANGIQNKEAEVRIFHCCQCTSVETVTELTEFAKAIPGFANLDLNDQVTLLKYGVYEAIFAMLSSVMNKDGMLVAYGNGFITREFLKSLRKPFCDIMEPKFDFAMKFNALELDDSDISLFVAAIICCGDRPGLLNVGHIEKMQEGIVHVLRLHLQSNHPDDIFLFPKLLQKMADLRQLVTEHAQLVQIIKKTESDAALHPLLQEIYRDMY
In short: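 Chemiluminescence from complemented enzyme reported PPARalpha activation in cells after 6 hr of compound treatment at 37 C. The detection reagent was incubated for 60 min at room temperature, and compounds were scored as agonists.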

[5] = target: Nuclear receptor ROR-gamma (Homo sapiens) (UniProt P51449); assay: qHTS assay for small molecule antagonists of the retinoid-related orphan receptor gamma (ROR-gamma) signaling pathway (AID 651802); also: series mostly up to about 92 µM; % is scaled to controls: 0 for no effect and ±100 for the full control effect; nearly all actives have a fitted effect of over 60% in size
Nuclear receptor ROR-gamma (Homo sapiens), sequence (P51449 whole entry, looked up): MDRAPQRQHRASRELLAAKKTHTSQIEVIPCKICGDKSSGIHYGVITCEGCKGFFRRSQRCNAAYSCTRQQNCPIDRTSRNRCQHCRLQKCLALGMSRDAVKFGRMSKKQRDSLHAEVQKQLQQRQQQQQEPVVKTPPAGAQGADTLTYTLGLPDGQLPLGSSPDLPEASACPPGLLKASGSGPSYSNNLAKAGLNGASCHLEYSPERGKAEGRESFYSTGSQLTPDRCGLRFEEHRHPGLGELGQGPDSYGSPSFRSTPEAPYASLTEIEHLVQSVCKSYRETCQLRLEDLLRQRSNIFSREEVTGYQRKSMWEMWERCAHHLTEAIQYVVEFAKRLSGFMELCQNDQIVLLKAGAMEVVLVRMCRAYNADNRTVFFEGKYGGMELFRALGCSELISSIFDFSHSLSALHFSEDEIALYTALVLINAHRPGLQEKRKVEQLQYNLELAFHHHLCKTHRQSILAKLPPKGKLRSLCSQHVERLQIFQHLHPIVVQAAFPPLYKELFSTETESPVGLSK
In short: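 CHO cells carrying TET-inducible ROR-gamma and an ROR response element–luciferase reporter were exposed to compound, then induced with doxycycline. After 16hr at 37C, luminescence was read; lower signal indicates antagonism.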

[6] = qHTS assay for small molecule agonists of the antioxidant response element (ARE) signaling pathway measured by Nrf2-dependant transcriptional activity (AID 720636; active = well fitted curve in the direction sought with a large enough effect in the repeat runs; an effect the other way counts as inactive or inconclusive;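 also: HepG2 cells with an ARE-driven luciferase reporter; % of control where 0% means no effect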)
In short: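 Cells: ARE-luc HepG2 with Nrf2-responsive luciferase. Medium contained 1% dialyzed FBS. Compound exposure lasted 16 hr at 37 C and 5% CO2, followed by ONE-Glo luciferase detection.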

[7] = qHTS assay for small molecule antagonists of the retinoid-related orphan receptor gamma (ROR-gamma) signaling pathway - cell viability counter screen (AID 720652; active = well fitted curve in the direction sought with a large enough effect in the repeat runs; an effect the other way counts as inactive or inconclusive;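 also: series mostly up to about 92 µM; compound exposure lasted 16 hr before ATP read; % is scaled to controls: 0 for no effect and ±100 for the full control effect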)
In short: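 Counter screen in CHO cells carrying TET-inducible ROR-gamma and an ROR response element-luciferase reporter; cells plated 5 hr, compound pinned, doxycycline added, then 16 hr at 37 C. Viability read as intracellular ATP by CellTiter-Glo luminescence.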

[8] = qHTS assay for small molecule agonists of the antioxidant response element (ARE) signaling pathway measured by Nrf2-dependant transcriptional activity - cell viability counter screen (AID 720653; active = well fitted curve in the direction sought with a large enough effect in the repeat runs; an effect the other way counts as inactive or inconclusive; also: % is scaled to controls: 0 for no effect and ±100 for the full control effect); settings: ARE-bla HepG2 viability, CellTiter-Glo ATP luminescence, 16 h; stronger effect = lower value
In short: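 Cytotoxicity counter screen: intracellular ATP quantified by CellTiter-Glo luminescence in the same ARE-bla HepG2 plates, after 16 h compound exposure and a 2 h beta-lactamase substrate step.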

[9] = qHTS assay for cell viability of HEK293 cells (AID 743288); settings: ATP luminescence (CellTiter-Glo), 18 h, stronger effect = lower value; also: % is scaled to controls: 0 for no effect and ±100 for the full control effect; nearly all actives have a fitted effect of over 50% in size
In short: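 Luminescent ATP quantitation served as the viability read-out. Cells (parental HEK293, 2,000/well) received compounds after at least 5 h at 37 C and were exposed for 18 h before a 30 min room-temperature reagent step.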

[10] = qHTS assay for cell viability of the p53RE-bla HCT-116 cell line (AID 743292); also: % is scaled to controls: 0 for no effect and ±100 for the full control effect; nearly all actives have a fitted effect of over 55% in size
In short: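 HCT-116 p53RE-bla cells seeded 4,000/well; 5 h at 37 C; compound (DMSO) added; 16 h at 37 C; CellTiter-Glo added, 30 min RT; luminescence read.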

[11] = target: Nuclear receptor subfamily 1 group I member 2 (Rattus norvegicus) (UniProt Q9R1A7); assay: qHTS assay for small molecule activators of the rat pregnane X receptor (rPXR) signaling pathway (AID 651751; call rule not given here; also: 0% is about no effect); settings: rPXR reporter cells, luciferase (One-Glo), 24 h
Nuclear receptor subfamily 1 group I member 2 (Rattus norvegicus), sequence (Q9R1A7 whole entry, looked up): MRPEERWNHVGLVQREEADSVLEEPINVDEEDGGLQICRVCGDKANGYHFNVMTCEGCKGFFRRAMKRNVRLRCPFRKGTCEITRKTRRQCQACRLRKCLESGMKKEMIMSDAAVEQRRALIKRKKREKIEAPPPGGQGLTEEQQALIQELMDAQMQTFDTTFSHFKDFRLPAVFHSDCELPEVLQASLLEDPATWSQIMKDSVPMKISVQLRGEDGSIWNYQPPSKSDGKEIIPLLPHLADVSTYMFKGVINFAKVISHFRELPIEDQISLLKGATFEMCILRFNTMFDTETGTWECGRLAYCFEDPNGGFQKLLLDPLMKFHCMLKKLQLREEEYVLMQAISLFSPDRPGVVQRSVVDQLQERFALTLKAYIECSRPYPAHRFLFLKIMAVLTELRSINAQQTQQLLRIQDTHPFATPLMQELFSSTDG

[12] = qHTS assay for small molecule activators of the human pregnane X receptor (PXR) signaling pathway (AID 720659; call rule not given here; also: 0% is about no effect)
[13] = qHTS assay for small molecule disruptors of the mitochondrial membrane potential - 5 hr assay (AID 651755; calls by dose curve; also: % is scaled to controls: 0 for no effect and ±100 for the full control effect; nearly all actives have a fitted effect of over 40% in size)
In short: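 HepG2, 2,000 cells/well, overnight attach; cpd or DMSO 5 hr, 37C/5% CO2; Mito-MPS 30 min 37C; fluor 490/535 + 540/590 nm.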

Cc1ccc(C(C)(C)C)cc1
inactive: Potency [1] | Potency [2] | activation [3] -0.334% | max response [4] 3.18% | Potency [5] | outcome [6] | Potency [7] | max response [8] -0.19% | max response [9] 1.5% | Potency [10] | max response [11] -0.498% | outcome [12]

c1ccc2[nH]cnc2c1
inactive: Potency [13] | Potency [1] | activation [3] 1.2% | max response [4] -1.28% | Potency [5] | outcome [6] | Potency [7] | max response [8] -6.28% | Potency [10] | max response [11] 3.1% | outcome [12]

CCCCCCCCCCCCC1CO1 (centres undefined)
inactive: Potency [13] | Potency [1] | activation [3] 0.974% | max response [4] -4.01% | Potency [5] | outcome [6] | max response [8] 1.04% | max response [9] -4.83% | Potency [10] | max response [11] 4.9% | outcome [12]

Cc1cc(C2(c3cc(C)c(O)cc3C)OS(=O)(=O)c3ccccc32)c(C)cc1O
inactive: Potency [13] | activation [3] 0.42% | max response [4] -10.4% | Potency [5] | outcome [6] | Potency [7] | max response [8] -15.6% | max response [9] -2.41% | Potency [10] | max response [11] -3.33%

Cc1ccccc1Br
inactive: Potency [13] | Potency [1] | activation [3] -0.782% | max response [4] -3.06% | Potency [5] | outcome [6] | Potency [7] | max response [8] -8.12% | max response [9] -0.991% | Potency [10] | max response [11] -1.24% | outcome [12]

C=CCOC(=O)CCCCCCCC
inactive: Potency [1] | Potency [2] | activation [3] -2.14% | max response [4] -0.94% | Potency [5] | outcome [6] | Potency [7] | max response [8] 3.3% | Potency [10] | max response [11] -5.54% | outcome [12]

Cc1ccc2oc(=O)ccc2c1
inactive: Potency [13] | Potency [1] | activation [3] 8.69% and -0.308% | max response [4] 7.89% and -0.114% | Potency [7] | max response [8] -9.69% and -6.43% | max response [9] 2.42% and -2.56% | Potency [10] | max response [11] 9.5% and 1.03% | outcome [12]

O=C(O)CNC(=O)c1ccc(CO)o1
inactive: Potency [13] | Potency [1] | activation [3] -1.34% | max response [4] -5.12% | Potency [5] | outcome [6] | Potency [7] | max response [8] -15.7% | max response [9] -5.2% | Potency [10] | max response [11] -7.08% | outcome [12]

CCOCCOCC
inactive: Potency [13] | activation [3] 1.1% | max response [4] -2.27% | Potency [5] | outcome [6] | Potency [7] | max response [8] 5.13% | max response [9] 0.474% | Potency [10] | max response [11] -2.52% | outcome [12]

[O-]/[N+](=N\O)c1ccccc1
inactive: Potency [13] | Potency [1] | activation [3] 5.58% | max response [4] -0.0477% | Potency [5] | Potency [7] | max response [8] -5.46% | max response [9] -16.3% | Potency [10] | max response [11] -1.54% | outcome [12]

CCOC(=O)OCC
inactive: Potency [1] | Potency [2] | activation [3] 0.303% | outcome [6] | Potency [7] | max response [8] 2.96% | max response [9] 1.3% | Potency [10] | max response [11] -3.24% | outcome [12]

CCNc1cc(O)ccc1C
inactive: Potency [13] | activation [3] 6.45% | max response [4] -6.44% | Potency [5] | outcome [6] | Potency [7] | max response [8] 9.97% | max response [9] 2.21% | Potency [10] | max response [11] -2.12%

O=C(Cl)c1cccc([N+](=O)[O-])c1
inactive: Potency [1] | Potency [2] | max response [4] -2.24% | Potency [5] | outcome [6] | Potency [7] | max response [8] -1.32% | max response [9] -15.1% | Potency [10] | max response [11] -6.23% | outcome [12]

Cc1c(N)cccc1[N+](=O)[O-]
inactive: Potency [13] | Potency [1] | activation [3] -0.541% | max response [4] -5.39% | Potency [5] | outcome [6] | Potency [7] | max response [8] 12.6% | Potency [10] | max response [11] -0.458% | outcome [12]

O=C1CCC(=O)O1
inactive: Potency [13] | Potency [1] | activation [3] -1.39% | max response [4] 3.38% | Potency [5] | outcome [6] | Potency [7] | max response [8] -3.63% | max response [9] -3.25% | Potency [10] | max response [11] -4.75% | outcome [12]

Cc1ccc(C)c(O)c1
inactive: Potency [1] | Potency [2] | activation [3] 0.145% | max response [4] -1.27% | Potency [5] | outcome [6] | Potency [7] | max response [8] 0.808% | max response [9] 5.19% | Potency [10] | max response [11] 4.49% | outcome [12]

CCCCC(C=O)CC (centres undefined)
inactive: Potency [13] | Potency [1] | activation [3] 0.316% | max response [4] -5.44% | Potency [5] | outcome [6] | Potency [7] | max response [8] 4.13% | max response [9] -9.34% | Potency [10] | max response [11] -0.0559% | outcome [12]
